Results as given in the supplement of paper PMC10933113.
Structures can show the parent of a compound that is named as a salt. ± gives the uncertainty stated by the source.

Each molecule was assayed on THP-1 (assay: CD86 surface expression induction over DMSO control (% over DMSO); higher = stronger dendritic cell activation). Conditions: exposure time: 24 h.
Protocol: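 hCLAT-like CD54 and CD86 surface expression on THP1 cells after 24 h exposure at a single concentration (highest non-cytotoxic concentration, or 100-200 µM if not cytotoxic). Flow cytometry (iQue) was run on 5,000 live cells.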

Row | Structure (SMILES) | CD86 surface expression induction
1 | c1ccc2[nH]c(-c3cscn3)nc2c1 [Thiabendazole] (100 µM) | 6.44 ± 20
2 | Clc1nc(C(Cl)(Cl)Cl)c(Cl)c(Cl)c1Cl [2,3,4,5-Tetrachloro-6-(trichloromethyl)pyridine] (10 µM) | -11.6 ± 6.2
3 | O=C(O)c1cccnc1Nc1cccc(C(F)(F)F)c1 [Niflumic acid] (100 µM) | -3.19 ± 1.6
4 | C/C=C/C=C/CCCCCCCO [Codlelure] (200 µM) | -13 ± 6
5 | CC/C=C\C/C=C\C/C=C\CCCCCCCC(=O)OCC [Ethyl linolenate] (10 µM) | -8.18 ± 6.8
6 | CCCCCCCCCCCCCCCC[N+](C)(C)Cc1ccccc1 [Benzylhexadecyldimethylammonium chloride] (10 µM) | 57.5 ± 17
7 | CC1=C(/C=C/C(C)=C\C=C\C(C)=C\C(=O)O)C(C)(C)CCC1 [9-cis Retinoic acid] (100 µM) | 5.14 ± 16
8 | CCCCCCCCN [n-Octylamine] (100 µM) | -6.07 ± 0.55
9 | C=CC(=O)OCCOC(=O)CCC(=O)O [4-[2-(Acryloyloxy)ethoxy]-4-oxobutanoic acid] (200 µM) | -12.9 ± 36
10 | C=CCOC(=O)/C=C\C(=O)OCC=C [Diprop-2-en-1-yl (2Z)-but-2-enedioate] (203 µM) | 29.9 ± 1.4
11 | COc1ccc(C(=O)c2ccc(C)cc2)c(O)c1 [Mexenone] (300 µM) | 18.8 ± 32
12 | O=C1c2cccc(O)c2C(=O)c2c(O)cc(CO)cc21 [Aloe-emodin] (100 µM) | 4.61 ± 9.4
13 | Nc1ccccc1N [1,2-Phenylenediamine*] (200 µM) | 88.8 ± 49
14 | C=CCOC(Cn1ccnc1)c1ccc(Cl)cc1Cl (stereo not given) [Imazalil sulfate] (100 µM) | 16.4 ± 4.3
15 | CC1=C(/C=C/C(C)=C/C=C/C(C)=C/C=O)C(C)(C)CCC1 [13-cis-Retinal (Vitamin A aldehyde)] (100 µM) | 64.3 ± 98
16 | O=c1[nH]sc2cc(Cl)ccc12 [Ticlatone] (10 µM) | -7.52 ± 22
17 | C/C=C1\C(=O)C[C@H]2[C@@H]3CCC4=CC(=O)CC[C@]4(C)[C@H]3CC[C@]12C [Guggulsterone Z] (100 µM) | -9.87 ± 7.2
18 | Clc1ccc(C(Cn2ccnc2)OCc2c(Cl)cccc2Cl)c(Cl)c1 (stereo not given) [Isoconazole] (100 µM) | 76.1 ± 95
19 | N=C(N)NN=C(/C=C/c1ccc([N+](=O)[O-])o1)/C=C/c1ccc([N+](=O)[O-])o1 [Nitrovin] (10 µM) | 88.4 ± 21
20 | CC(=O)Oc1ccc(C2(c3ccc(OC(C)=O)cc3)C(=O)Nc3ccccc32)cc1 [Oxyphenisatin acetate] (100 µM) | 6.01 ± 7.9

Row | Structure (SMILES) | CD86 surface expression induction
21 | CCOc1ccc2nc(S(N)(=O)=O)sc2c1 [Ethoxzolamide] (200 µM) | -1.83 ± 4.6
22 | CCC1OCC(COc2ccc(Oc3ccccc3)cc2)O1 (stereo not given) [Diofenolan] (10 µM) | -18.9 ± 5.4
23 | CC(C)(C)c1ccc(S)cc1 [4-tert-Butylbenzenethiol] (200 µM) | 12.9 ± 21
24 | O=C1Nc2ccccc2C1(c1ccc(O)cc1)c1ccc(O)cc1 [Oxyphenisatin] (100 µM) | 3.8 ± 8.1
25 | O=C(Oc1ccccc1)c1ccccc1O [Phenyl salicylate] (200 µM) | -3.35 ± 5.3
26 | O=C1OC(OC(=O)c2cccnc2Nc2cccc(C(F)(F)F)c2)c2ccccc21 (stereo not given) [Talniflumate] (100 µM) | -7.81 ± 1
27 | O=C(OCc1ccccc1)c1ccc(O)cc1 [Benzylparaben] (100 µM) | 3 ± 13
28 | CCCCCCCCCCC=CC1CC(=O)OC1=O (stereo not given) [3-(Dodecenyl)dihydro-2,5-furandione] (200 µM) | -8.58 ± 3
29 | CCCCCCCCCCCC(=O)NCCCN(C)C [N-[3-(Dimethylamino)propyl]dodecanamide] (200 µM) | 43.4 ± 63
30 | O=C(CS)Nc1ccccc1 [Thioglycolic acid anilide] (300 µM) | 34.4 ± 2
31 | CCCCCCCC/C=C\CCCCCCCC(=O)N(C)CC(=O)O [Oleyl sarcosine] (100 µM) | -14.4 ± 36
32 | Cn1sccc1=O [2-Methyl-4-isothiazolin-3-one hydrochloride] (10 µM) | -16.2 ± 4.7
33 | COC(=O)CCCCCCCC(=O)OC [Dimethyl nonanedioate] (200 µM) | -0.54 ± 1.9
34 | S=C(NC1CCCCC1)NC1CCCCC1 [N,N'-Dicyclohexylthiourea] (10 µM) | -17.9 ± 4.5
35 | CCCCCCCCCCCCN(CCO)CCO [Lauryldiethanolamine] (10 µM) | -16.1 ± 0.72
36 | CC(O)C#CC(C)O (stereo not given) [Hex-3-yne-2,5-diol] (10 µM) | 0.05 ± 2.9
37 | CC(C)c1ccc2oc3nc(N)c(C(=O)O)cc3c(=O)c2c1 [Amlexanox] (100 µM) | 8.56 ± 19
38 | CCCCCCCC(=O)Oc1c(Br)cc(C#N)cc1Br [Bromoxynil octanoate] (100 µM) | -3.51 ± 5
39 | CO[C@@H]1[C@H](OC(=O)/C=C/C=C/C=C/C=C/C(=O)O)CC[C@]2(CO2)[C@H]1[C@@]1(C)O[C@@H]1CC=C(C)C [Fumagillin] (100 µM) | -0.42 ± 8.1
40 | CO[C@@]12[C@H](COC(N)=O)C3=C(C(=O)C(C)=C(N)C3=O)N1C[C@@H]1N[C@@H]12 [Mitomycin C] (100 µM) | 60.5 ± 16
